Data: PubChem BioAssay AID1159580 (chemical genetic matrix, 2015)
About 2,000 (36%) of roughly 5,500 compounds were called active. About 18% were inconclusive and are not listed. This is one part of the list. A number with no mark means an inactive call. Rule as the data show it: active = normalized growth mostly below about 0.91 (no sharp cut-off); inconclusive = no clear call, values can overlap the other calls; inactive = mostly above about 0.92.

Assay: chemical genetic growth profiling, strain panel (AID 1159580);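 also: tested at 20 µM; growth read once vehicle control cultures reached saturation at 30 °C; 1 = growth at the plate median or of vehicle wells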
Conditions: S. cerevisiae deletion strains, growth OD

SMILES: N#Cc1c(N)sc2c1CCCCC2
- normalized growth (locus YAL013W, strain DEP1, stronger effect = lower value): 0.959
- normalized growth (locus YBR229C, strain ROT2, stronger effect = lower value): 0.951
- normalized growth (locus YCL061C, strain MRC1, stronger effect = lower value): 0.945
- normalized growth (locus YDL101C, strain DUN1, stronger effect = lower value): 0.971
- normalized growth (locus YDR150W, strain NUM1, stronger effect = lower value): 1.02
- normalized growth (locus YEL061C, strain CIN8, stronger effect = lower value): 0.903 (active)
- normalized growth (locus YGR078C, strain PAC10, stronger effect = lower value): 0.961
- normalized growth (locus YHR030C, strain SLT2, stronger effect = lower value): 0.616 (active)
- normalized growth (locus YHR087W, strain rtc3, stronger effect = lower value): 0.975
- normalized growth (locus YJL187C, strain SWE1, stronger effect = lower value): 0.963
- normalized growth (locus YJR043C, strain POL32, stronger effect = lower value): 0.992
- normalized growth (locus YJR075W, strain HOC1, stronger effect = lower value): 0.945
- normalized growth (locus YKL190W, strain CNB1, stronger effect = lower value): 0.927 (active)
- normalized growth (locus YLR039C, strain RIC1, stronger effect = lower value): 0.96
- normalized growth (locus YLR058C, strain SHM2 (second series), stronger effect = lower value): 0.956
- normalized growth (locus YLR085C, strain ARP6, stronger effect = lower value): 0.714 (active)
- normalized growth (locus YLR262C, strain YPT6, stronger effect = lower value): 0.955
- normalized growth (locus YML094W, strain GIM5, stronger effect = lower value): 0.878
- normalized growth (locus YMR219W, strain ESC1, stronger effect = lower value): 0.95
- normalized growth (locus YMR263W, strain SAP30, stronger effect = lower value): 0.984
- normalized growth (locus YMR307W, strain GAS1, stronger effect = lower value): 0.662 (active)
- normalized growth (locus YNL153C, strain GIM3, stronger effect = lower value): 0.953
- normalized growth (locus YNL298W, strain CLA4 (second series), stronger effect = lower value): 0.944
- normalized growth (locus YNL322C, strain KRE1, stronger effect = lower value): 0.964
- normalized growth (locus YNR030W, strain Alg12, stronger effect = lower value): 0.895
- normalized growth (locus YPL055C, strain LGE1, stronger effect = lower value): 0.97
- normalized growth (locus YPL241C, strain CIN2, stronger effect = lower value): 0.846 (active)
- normalized growth (locus YPR135W, strain CTF4, stronger effect = lower value): 0.498 (active)
